The assay has as its target Solute carrier family 2, facilitated glucose transporter member 1 (Homo sapiens) (UniProt P11166). Kind of assay: ST_JUDE_LEISH: Cytotoxicity at 2uM final concentration against transgenic Leishmania Mexicana promastigotes LmGLUT1 that are glucose transport deficient and complemented with the human glucose transporter GLUT1. Activity is measured by DNA content using SYBR green in vitro. The class given is functional.
Chain of Solute carrier family 2, facilitated glucose transporter member 1 (Homo sapiens) (P11166 whole entry): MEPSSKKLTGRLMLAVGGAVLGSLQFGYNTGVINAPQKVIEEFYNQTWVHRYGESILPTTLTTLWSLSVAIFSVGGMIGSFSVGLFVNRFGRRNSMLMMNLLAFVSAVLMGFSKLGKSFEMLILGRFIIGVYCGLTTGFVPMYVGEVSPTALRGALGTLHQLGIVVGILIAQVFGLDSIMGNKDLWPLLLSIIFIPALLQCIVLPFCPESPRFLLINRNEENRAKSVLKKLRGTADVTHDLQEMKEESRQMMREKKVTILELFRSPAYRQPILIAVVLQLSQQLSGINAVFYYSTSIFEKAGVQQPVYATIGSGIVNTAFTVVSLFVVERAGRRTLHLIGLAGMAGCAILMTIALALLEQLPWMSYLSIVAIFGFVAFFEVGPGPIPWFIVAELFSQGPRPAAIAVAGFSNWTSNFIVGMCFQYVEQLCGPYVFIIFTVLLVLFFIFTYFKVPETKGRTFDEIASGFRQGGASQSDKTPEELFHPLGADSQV
For orientation: inhibition means the relative decrease from the control value, in per cent. For the compound `COc1ccc(CN2CCC(N3CCc4cc(NC(=O)c5cc(C)on5)ccc43)C2)cc1Cl` (stereo not given), the inhibition was -0.2%. In the case of `Cc1cccc2nc(-c3cccc(-c4cccc(NC(=O)c5cncn5C)c4)c3)[nH]c12`, the inhibition was -0.07%. With `CN(C)Cc1ccc2cc(NC(=O)c3ccc(-c4ccc(Cl)cc4)cc3)ccc2c1`, the inhibition is -1.97%. For `Cc1nc(-c2cccc(Nc3nccc(NCC(O)c4ccc(C(F)(F)F)cc4)n3)c2)cs1` (stereo not given) the value was 1.28%; for `O=c1cc(NCCCNCc2scc3c(Cl)cc(C(F)(F)F)nc23)[nH]c2ccccc12`, 2.13%; for `CCN(CC)CC(O)c1cc(-c2ccc(C)cc2)nc2c(C)cc(C)cc12` (stereo not given), 3.3%. Turning to `CC(c1cccc(Nc2nccc(-c3c(-c4cccc(NC(=O)c5c(F)cccc5F)c4)nn4ccccc34)n2)c1)S(C)(=O)=O` (stereo not given), the inhibition is 3.25%. Turning to `Cc1cccc2nc(-c3ccc(-c4ccc(CNCc5cnn(-c6ccccc6)n5)cc4)s3)[nH]c12`, the inhibition was -1.78%. With `COc1ccccc1-n1c(SCC(=O)c2ccc3c(c2)CC(=O)N3C)nnc1-c1cccs1`, the inhibition stood at 24%. For `CS(=O)(=O)NCCCNCc1ccc(-c2ccc(-c3nc4cc(F)ccc4[nH]3)s2)cc1`, the inhibition is -2.43%. Turning to `COc1cc(CN2CCC(CO)(Cc3cccc(C(F)(F)F)c3)CC2)c(Cl)cc1O`, the inhibition worked out at 0.06%.

Regarding `Cc1cccc2nc(-c3ccc(-c4ccc(CNC(C)C)cc4)cc3)[nH]c12`, the inhibition amounted to 21.6%.

On to `Cc1cccc2nc(-c3ccc(-c4ccc(CN5CCC(C(N)=O)CC5)cc4)s3)[nH]c12`, for which the inhibition was 10.9%.

For the compound `CCNC(=O)c1ccc(-n2nc(C)cc2-c2ccccc2)cc1`, the inhibition worked out at 2.66%. Consider `Cc1ccccc1CN1CCCN(Cc2ccc(C(=O)Nc3ccc(Cl)cc3)cc2)CC1`, for which the inhibition was found to be 7.5%. For `CC(C)c1cccc(C(NC(=O)[C@H]2Cc3ccccc3CN2C(=O)c2cccc(N3CCOCC3)c2)C2CCCC2)c1` (stereo not given in full) the value was 1%; for `COc1cc(C2=NN(S(=O)(=O)c3c(Cl)cc(Cl)cc3Cl)CCCC2)ccc1Cl`, 2.1%; for `Nc1nc(N)c2c(ccc3c2ccn3Cc2ccc(OCc3ccccc3)cc2)n1`, 2.4%. With `COC(=O)c1ccc2nc(-c3ccc(C(=O)NC4CCN(Cc5ccccc5)CC4)s3)[nH]c2c1`, the inhibition stood at 6.63%.

Regarding `COc1cc2c(cc1S(=O)(=O)c1ccc(COc3ccc(C(F)(F)F)cc3)cc1)CNCC2`, the inhibition is -1.59%. For `N#Cc1ccc2[nH]cc(C(=O)CCCCCN(Cc3ccccc3)Cc3ccccc3)c2c1` the value was 0.31%; for `Cc1nc2ccc(-c3ccc(OC(F)(F)F)cc3)cc2c(O)c1C#N`, -2.1%.

With `O=C(Nc1nc2ccc(Cl)cc2s1)c1csnn1`, the inhibition is -1.77%. As for `N=C(N)Nc1nc(-c2cccc(NC(=O)NCCc3c[nH]c4ccc(OCc5ccccc5)cc34)c2)cs1`, the inhibition was 0.6%. To `CCOc1ccc(-c2nc(NC(=O)CS(=O)(=O)c3ccccc3)sc2C)cc1` belongs 2.75%; to `CCCCCCP(=O)(COc1ccc(CCN(CC(O)COc2cccc3[nH]c(C(N)=O)cc23)CC(O)COc2cccc3[nH]c(C(N)=O)cc23)cc1)OCCCC` (stereo not given), 8.37%; to `CCN(CC)CCN(Cc1ccc(-c2ccc(C(F)(F)F)cc2)cc1)C(=O)Cn1c(CCc2cccc(F)c2F)nc(=O)c2ccc(F)cc21`, 2.25%. As for `Nc1c(Cl)cc(C(O)CNCCCCCCOCCC=C2CCOCC2)cc1Cl` (stereo not given), the inhibition was -0.91%.

Regarding `CN1CCC(N2CCC(Oc3cccc(C(=O)NCCCC4CCCC4)c3)CC2)CC1`, the inhibition was determined as 10.9%. In the case of `CCOc1ccc2[nH]c(C)cc(=NN=Cc3cccc(C)n3)c2c1`, the inhibition was found to be 3.19%. On to `CCCCC(=O)Nc1ccc(Nc2nc(C)cc(N3CCCC3)n2)cc1`, for which the inhibition was determined as 2.54%. `NC1CCN(Cc2ccc(-c3cccc(-c4nc5ccccc5[nH]4)c3)cc2)C1` (stereo not given): the inhibition was 5.49%. On to `CCn1cnc2c(N3CCCS3(=O)=O)cc(C(=O)N[C@@H](Cc3ccccc3)[C@H](O)CNC(C)(C)c3cccc(C(F)(F)F)c3)cc21`, for which the inhibition is 3.01%. To `COc1cccc(-c2cc(C(F)(F)F)n3ncc(C(=O)Nc4cc(Cl)ccc4O)c3n2)c1` belongs 0.65%; to `Cc1ccc(C2CCN(CCCCNC(=O)c3ccc(-c4ccc(C(F)(F)F)cc4)cc3)CC2)c(O)c1`, -0.37%; to `Cc1cc(NC(=O)NCCN2CCC(NC(=O)c3ccc(C(F)(F)F)cc3)CC2)c2ccccc2n1`, 0.67%. As for `Nc1c(Cl)cc(C(O)CNCCCCCOCCCc2ccc3ncccc3c2)cc1Cl` (stereo not given), the inhibition came out at 5.88%.

Take `COc1c(C2CCN(CCN3CCC(CNC(=O)c4ccc(-c5ccc(C#N)cc5)cc4)CC3)CC2)ccc2c1CCCC2`: the inhibition stood at 3.97%. With `CCn1ccc2c(N3CCCC3=O)cc(C(=O)N[C@@H](Cc3ccccc3)[C@H](O)CNC3CCCCC3)cc21`, the inhibition was determined as 4.2%. With `Cc1ccc(-c2ccc3c(c2)C=C(C(=O)NC2CCN(CCNC(=O)c4cccs4)CC2)CCC3)cc1`, the inhibition is 8.71%.
